Activity calls are given as the source filed them. The calls were made as follows: active = hit-call score of the fitted dose curve at least 0.9, where 1 is the maximum; inactive = score below 0.9.
assay: CCTE_Shafer_MEA_acute_per_burst_spike_number_mean: CCTE's Neural Acute Assay for Average Number of Spikes Per Burst, Shafer Lab (AID 2284015);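 also: hits are decreases in mean spikes per burst versus baseline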
Procedure: CCTE_Shafer_MEA_acute assay is conducted using Axion Biosystems 48 well microelectrode array (MEA) plates and Maestro recording system. Each well of the MEA plate contains a grid of 16 microelectrodes embedded in the culture surface. Electrically active cells, such as neurons, can be cultured over the electrodes, and electrical activity in these cells can be recorded extracellularly. The spontaneous firing of neurons is captured from each electrode on a microsecond timescale providing both temporally and spatially precise data. […] The CCTE_Shafer_MEA_acute assay uses primary cultures of rat cortical neurons. As these cultures mature over time, neural networks develop functional activity and form cohesive networks in which electrical activity can be highly coordinated. Baseline 40-minute recordings are made on days post-plating 13 or 15, followed by a secondary 40-minute recording after chemical exposure.CCTE_Shafer_MEA_acute_per_burst_spike_number_mean is a component of the CCTE_Shafer_MEA_acute assay. It measures the average number of spikes (action potential firings) in a single-electrode burst (temporally-clustered group of spikes) during a recording in a microelectrode array (MEA) using Axion Biosystems Maestro 768 channel amplifier with the AxIS adaptive spike detector. The recordings before and after chemical treatment are used to calculate a percent change in the mean number of spikes per burst in each well.Data from the assay component CCTE_Shafer_MEA_acute_per_burst_spike_number_mean was analyzed into 1 assay endpoint. This assay endpoint, CCTE_Shafer_MEA_acute_per_burst_spike_number_mean, was analyzed in the negative analysis fitting direction relative to DMSO as the negative control and baseline of activity. Using a type of functional reporter, gain or loss-of-signal activity can be used to understand electrical activity.
Spontaneous activity in the cortical cultures was recorded using an Axion Biosystems Maestro 768 channel amplifier and Axion Integrated Studios (AxIS) v1.8 (or later) software. The amplifier recorded from all channels simultaneously (gain = 1200 x; sampling rate = 12.5 kHz/channel): raw signals were filtered with a Butterworth band-pass filter (300-5000 Hz), which filters out slower local field potentials leaving only fast potentials, i.e., "spikes", arising from extracellular currents associated with action potentials (Pine 2006; Wheeler and Nam 2011). On-line spike detection of filtered signals was conducted with the AxIS adaptive spike detector, using a threshold of 8x the root mean squared (rms) noise on each channel. Any electrodes with rms noise levels greater than 5 uV were grounded (e.g., no data were recorded). Once grounded, an electrode was grounded for the duration of the experiment. All recordings were conducted at 37 C. Wells were deemed usable if on the day of the exposure >/= 10 electrodes were active (defined as >/= 5 spikes/min). On DIV 13 or 15, a minimum of three wells from one cortical culture preparation were treated with each compound (0.03-40 uM). Prior to recording baseline activity, each mwMEA plate was placed in the Maestro at 37 C and allowed to sit for 20 min while firing rates stabilized. Baseline activity (40 min) was recorded before the addition of each compound. An additional 40 min of spontaneous activity was recorded in the presence of each compound. Changes in network parameters relative to baseline were assessed following compound treatment.

Question: With OCc1ccccc1 as the molecule, how does the outcome read?
Answer: Its outcome is “inactive”.

Question: With CCCc1ccccc1 as the molecule, how does the outcome read?
Answer: Its outcome is “inactive”.

Question: With c1ccc(C(O[C@@H]2CCCN(CCc3ccc4c(c3)OCO4)C2)c2ccccc2)cc1 as the molecule, how does the outcome read?
Answer: The outcome was “inactive”.

Question: With Cc1ncc([C@@H](CCCCCCc2ccc3c(n2)NCCC3)CC(=O)O)cn1 as the molecule, how does the outcome read?
Answer: Its outcome is “inactive”.

Question: For O=S(=O)(O)c1ccc(N=Nc2c(O)ccc3cc(S(=O)(=O)O)ccc23)cc1, which outcome is on record?
Answer: Its outcome is “inactive”.

Question: With OC(CCl)CCl as the molecule, how does the outcome read?
Answer: The outcome was “inactive”.

Question: For COc1cc(C(C)C)c2c(c1)S(=O)(=O)N(COc1cc(=O)n3cccc(OCCN4CCCCC4)c3n1)C2=O, which outcome is on record?
Answer: The outcome was “inactive”.

Question: Which outcome does the source give for COc1cc2c(c(OC)c1OC)-c1ccc(OC)c(=O)cc1[C@@H](NC(C)=O)CC2 here?
Answer: Its outcome is “inactive”.

Question: For CC[C@H](C)C(=O)O[C@H]1C[C@H](O)C=C2C=C[C@H](C)[C@H](CC[C@@H](O)C[C@@H](O)CC(=O)O)[C@H]21, which outcome is on record?
Answer: The outcome was “inactive”.

Question: For COCc1nnc(-c2ccc[n+]([O-])c2)n1-c1c(Cl)c(Cl)cc2[nH]c(=O)c(=O)[nH]c12, which AC50 is on record?
Answer: Its AC50 is 8.06 µM (active).

Question: For Cn1c(=O)c2[nH]cnc2n(C)c1=O, which outcome is on record?
Answer: Its outcome is “inactive”.

Question: For C=CCc1cc(S(=O)(=O)c2ccc(O)c(CC=C)c2)ccc1O, which outcome is on record?
Answer: Its outcome is “inactive”.

Question: For CCCCCCCC/C=C\CCCCCCCC(=O)OC[C@@H](O)[C@H]1OC[C@H](O)[C@H]1O, which outcome is on record?
Answer: The outcome was “inactive”.

Question: With CCCCCCCC1CCC(=O)O1 (stereo not drawn) as the molecule, how does the outcome read?
Answer: The outcome was “inactive”.

Question: Which outcome does the source give for c1ccc2cc3ccccc3cc2c1 here?
Answer: Its outcome is “inactive”.

Question: With CCc1ccc(O)c(C(C)(C)C)c1 as the molecule, how does the AC50 read?
Answer: The AC50 was 30.3 µM (active).

Question: With CC(C)C(=O)Nc1ccc([N+](=O)[O-])c(C(F)(F)F)c1 as the molecule, how does the AC50 read?
Answer: Its AC50 is 4.66 µM (active).

Question: With CCCCC(CC)C(=O)OCCOCCOCCOC(=O)C(CC)CCCC (stereo not drawn) as the molecule, how does the outcome read?
Answer: Its outcome is “inactive”.

From PubChem BioAssay (EPA / NIEHS)
